Laboratory results taken from the supplement of paper PMC6555819.

Tested on: PXR homodimer (NR concentration 270 nM)
Assay: PBM binding z-score (relative to random genomic background probes); higher = stronger binding; sequences stand for … in GC…GCGATTGACAGCGTAGAATGAAGG
How it was run: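 Each nuclear receptor dimer, without ligand, was incubated for 1 h on custom Agilent 4×180K protein-binding microarrays. Binding was detected with antibodies against each partner (one per run), and scanned fluorescence was regression-normalized. The binding z-scores are referenced to random human genomic background probes.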

First: TCATATAGGTACATGCTAGGTGAAAGTCCGATCT
Second: CGAACTAAGTCAAGGACAGTGAATCTCCGCACGC
The PBM binding z-score of the first is higher: 0.248 for the first, -0.329 for the second.

Compared with AATACAGGGTCACTAGGCGAGAGTAGGTACGAAT, CGTCCAAGGTCAAAGGTCAGAGAAGAGATGACGG is higher in PBM binding z-score: 0.858 for the first, 1.67 for the second.

Going from TATAGTTGGTCAAAGGTCACACACTCGAAATGCG to TTACCAAGGTGAAAGGTTGTTGATGCACGCCTTG, the PBM binding z-score falls from 1.29 to -0.373.

Compared with ACTAGCAGGCCAAGTTTGGGTCGCTCAAACAAAG, CTCGAAAGGTCGTGCTCAGGTGAGTAGACCAAAC is higher in PBM binding z-score: -0.606 for the first, -0.191 for the second.

First: GGAACGAGGGCATTCTAGTTGATAGCATGGCGAT
Second: CCAGACAGCTGAAAGGTAACTCAGTCTGGTACGC
The PBM binding z-score of the first is higher: 0.396 for the first, -0.344 for the second.

First: CGAACTAGGTCATCCAGAACAGTGAATACATTGA
Second: TCTTGTAGATCAGCAGATTAAGAAAGCTGGCCAA
The PBM binding z-score of the first is higher: 0.368 for the first, -0.568 for the second.

Going from ACTATTAGTTGACTTAGGGAAACCGATACGACGC to CGAACTGGGTCATTGACAGGACAGTGAATAGTAA, the PBM binding z-score rises from 0.319 to 0.347.

First: TCTCGGAGGACACCAAGGTCAGAGCTTTCCAGAG
Second: TCTTGTAGACCAATAGAGGTTAAGAAAGTGCGCT
The PBM binding z-score of the first is higher: 2.65 for the first, 0.469 for the second.

Compared with GCTAGTTGGTCAGTAAAAAGTCACACACCGGTCG, AGAACGAGGGCAGGCTGAGTTGATAGCAGAGTAG is higher in PBM binding z-score: -0.328 for the first, -0.0945 for the second.

First: CCGAGGAGGTTATGGGGCATTCAGGCAACGGTGA
Second: CCTAGCAGGCCAATCTGGGTTACTCAAGGCTTGA
The PBM binding z-score of the first is higher: -0.214 for the first, -0.895 for the second.

Compared with ACTATTAGTTGACTTAGGGCAAGCGATACGACGC, CCTTACGGGGCACTGACAGGTTATAGCATTTGGA is lower in PBM binding z-score: 0.294 for the first, -0.274 for the second.
